NPC1 prom act: NPC1 promoter activation; AID 485313; Huh7 NPC1 promoter luciferase reporter, 24 h; 2.4% of 320,000 active; Potency, µM (highest dose often 9.22 µM), inactives show at the top dose activation, actives largely listed as activators; further: % of control where 0% means no effect; nearly all actives have a fitted effect of over 60% in size
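Huh7 cells stably carrying NPC1 promoter–luciferase, plated in Opti-MEM with 10% FBS for 2 h, were exposed to compound in DMSO for 24 h at 37 °C; luciferase reagent was added for 10 min and luminescence read.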
FLuc counter: firefly luciferase modulation, counter-screen for miR-21 project. 6.9% of 360,000 active. Potency, µM (titrated, usually from 57.5 µM), inactives show at the highest dose activity change, negative = inhibition, usual class: inhibitors. AID 588342. purified FLuc, Km substrates, luminescence inhibition;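 further: plate controls were vehicle for no effect and reference inhibitor for full effect; nearly all actives have a fitted effect of over 55% in size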
Target sequence (P08659 whole entry, looked up): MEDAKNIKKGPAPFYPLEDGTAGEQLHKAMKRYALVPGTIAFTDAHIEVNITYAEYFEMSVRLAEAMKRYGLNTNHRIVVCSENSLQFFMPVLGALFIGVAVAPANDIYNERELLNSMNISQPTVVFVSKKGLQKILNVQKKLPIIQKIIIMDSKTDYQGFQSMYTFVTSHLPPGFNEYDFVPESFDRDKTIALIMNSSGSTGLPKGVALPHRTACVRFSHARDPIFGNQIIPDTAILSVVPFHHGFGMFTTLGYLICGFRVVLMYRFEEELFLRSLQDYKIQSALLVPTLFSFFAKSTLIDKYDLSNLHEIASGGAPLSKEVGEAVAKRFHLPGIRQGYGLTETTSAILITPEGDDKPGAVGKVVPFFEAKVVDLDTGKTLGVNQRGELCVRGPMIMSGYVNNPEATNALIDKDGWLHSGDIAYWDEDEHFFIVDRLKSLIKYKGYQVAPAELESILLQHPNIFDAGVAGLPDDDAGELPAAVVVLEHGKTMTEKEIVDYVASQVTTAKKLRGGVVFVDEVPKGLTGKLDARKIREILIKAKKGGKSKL
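Purified P. pyralis luciferase (10nM final) with 10uM D-luciferin and 10uM ATP (Km levels) in 50mM Tris acetate pH 7.5, 10mM Mg acetate, 0.01% Tween-20, 0.05% BSA; qHTS 6-point titration, ~60 µM downward; luminescence read.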
SMN2 splice up: enhancers of SMN2 splice variant expression; HEK293 SMN2-luciferase splicing reporter, luminescence, 30-36 h; Potency, µM (highest dose often 46.1 µM), without a hit: at the top dose activity change, positive = activation, actives largely listed as activators; 2.8% of 210,000 active; AID 1458; further: % of control where 0% means no effect; nearly all actives have a fitted effect of over 55% in size
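HEK293 cells carry an SMN2 […]–luciferase reporter in which exon 7 inclusion puts luciferase in frame. Cells were plated 10-12 h before compound addition, then incubated 30-36 h at 37C. ONE-Glo luminescence was read; sodium butyrate at 4.5 mM final served as control.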
Rab9 prom act: activates the Rab9 promoter; Huh7 Rab9 promoter-luciferase reporter, luminescence, 24 h; 2.8% of 320,000 active; Potency, µM (series often up to 9.22 µM), inactives show at the highest dose activation, negative = inhibition, actives largely listed as activators; AID 485297; further: % of control where 0% means no effect; nearly all actives have a fitted effect of over 60% in size
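Steps: seed 1500 Huh7 Rab9-luc cells per well, rest 2 h at 37 °C; add compound in DMSO; incubate 24 h; add luciferase reagent, 10 min ambient; read luminescence.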
ELG1 genotoxic: induces genotoxicity in HEK293T cells with luciferase-tagged ELG1. 1.3% of 330,000 active. Potency, µM (doses to about 46 µM), for the others: at the highest dose activity change, positive = activation, hits mostly activators. HEK293T ELG1-luciferase reporter, luminescence, 16 h; further: % of control where 0% means no effect; nearly all actives have a fitted effect of over 60% in size
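HEK293T cells expressing luciferase-tagged ELG1 were treated with compound or DMSO for 16 hr at 37°C. Luciferase activity was then read after 30 min with ONE-Glo at room temperature; rising signal flags genetic stress.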
Numbers without * were called inactive; ? = inconclusive; / = not tested or not shown; [ ] = remark or other dose. In the library only some 7.4% were active in any assay of this set; here they are far more common. The call rests on the fitted dose curve; in most records, active means well fitted curve in the direction sought with a large enough effect; inconclusive means small, poorly fitted or top-dose-only effect, or another doubt; inactive means no such curve, though single readings can be large; an effect the other way counts as inactive or inconclusive. Potency means the concentration at half of the fitted maximal effect.

SMILES | NPC1 prom act | FLuc counter | SMN2 splice up | Rab9 prom act | ELG1 genotoxic
CCC(=O)c1ccc(N2CCN(C(=O)c3ccccc3)CC2)c(F)c1 | -2% | 0% | / | -12% | -3%
Cc1ccc(NC(=O)CN(C)C(=O)CSc2ccccc2F)cc1 | / | / | / | / | 0%
O=C(CCn1cnc2ccccc21)N/N=C/c1ccccc1O | 1% | 8.5µM* | -53% | -35% | ?
CCCn1c(/C=C/c2ccccc2)nc2ccccc21 | 1.8µM* | 3µM* | 11µM* | 1.8µM* | ?
C/C(=N\Nc1nc2ccccc2[nH]1)c1ccc(Cl)s1 | ? | 11µM* | -3% | 17% | 2%
CN(C(=O)COC(=O)c1n[nH]c(=O)c2ccccc12)c1ccccc1 | 0% | 6% | / | -3% | -1%
COc1ccc(-c2csc(Nc3ncccc3C)n2)cc1OC | ? | -3%[2.3 µM] | ? | ? | 14%
Cc1cccc(-n2c(=O)c3c(c4cc(C)ccc4n3C)n(CC(=O)NCC3CCCO3)c2=O)c1 (configuration not stated) | / | 0% | / | / | /
CCc1ccc2oc(-c3cc(NC(=O)c4cc(OC)c(OC)c(OC)c4)ccc3O)nc2c1 | / | 3.8µM* | -7% | / | /
c1cc2c(cc1-c1csc(NNC3=NCCCCC3)n1)OCCO2 | 8% | 19µM* | 17% | ? | 15%
COc1ccc(OC)c(NC(=O)Nc2ccc(Cl)cc2)c1 | 1% | 19µM* | -5% | 7% | -2%
COc1ccc(/C=N/NC(=O)c2ccc3c(c2)OCO3)cc1 | 27% | 5.4µM* | / | 26% | 10%
O=C1N(c2ccccc2)C[C@@H]2C[C@@H](c3cccs3)N3CCC[C@@]123 | -23% | -5% | 22µM* | -32% | -7%
CCCC(=O)Nc1ccc2nn(-c3ccc(OC)cc3)nc2c1 | ? | 5.4µM* | / | 2µM* | ?
CCc1cccc(C)c1NC(=O)C1=C(C)C(=O)OC12CCC(C)CC2 (configuration not stated) | / | 1% | 27% | / | /
COC(=O)c1ccc(C(=O)OC)c(N)c1 | -1% | ? | 18% | 20% | 7%
N#Cc1c(/N=C/c2ccc(-c3ccccc3C(=O)O)o2)sc2c1CCCC2 | 1.8µM* | 0.76µM* | / | 0.71µM* | 15µM*
COc1ccccc1NC(=O)CSc1nnc(CCNC(=O)c2ccc(C)cc2)n1C | 9% | 15µM* | / | 25% | 6%
O=C(Oc1ccc(-c2cnc3ccccc3n2)cc1)c1ccc(Br)o1 | ? | ? | ? | 27% | 9.2µM*
O=C1C2C(c3ccccc3)CC=CC2[C@H](c2cccc([N+](=O)[O-])c2)N1Cc1ccccc1 (some centres not stated) | -7% | 0% | / | -11% | -11%
COc1ccc(-n2nc(C(=O)NCC(=O)N3CCC(C)CC3)c3ccccc3c2=O)cc1Cl | 24% | 1.9µM* | / | 21% | -7%
COc1cc(CNCCCSc2nnnn2C)cc(Br)c1OC | -3% | 8% | / | -1% | /
CCc1ccc(C(=O)c2oc3nc(C)cc(C)c3c2N)cc1 | 3% | 15µM* | -5% | 24% | 6%
CN(C)c1ccc(/C=N/Nc2nncc3ccccc23)cc1 | 0.32µM* | 0.43µM* | / | 0.32µM* | 0.73µM*
CC1(C)Cc2nc3sc4c(=O)[nH]cnc4c3cc2CS1 | 26% | 13µM* | ? | 14% | ?
SMILES | NPC1 prom act | FLuc counter | SMN2 splice up | Rab9 prom act | ELG1 genotoxic
N#CCN=C(c1ccccc1)c1ccccc1 | -5% | -4% | / | -2% | 4%
CC(=O)Nc1cccc(C(=O)/C=C/c2ccc(/C=C/C(=O)c3cccc(NC(C)=O)c3)cc2)c1 | -31% | 0% | -68% | -34% | -17%
O=C(Nc1ccc(-c2nc3ccccc3o2)cc1)c1cccnc1 | 2.2µM* | 2.7µM* | 8.9µM* | 1.6µM* | ?
O=C(/C=C/c1ccco1)NC(=S)Nc1ccccc1O | ? | ? | ? | 4µM* | 13%
CS(=O)(=O)Nc1ccc(C2=NN(S(C)(=O)=O)C(c3ccc4nccnc4c3)C2)cc1 (configuration not stated) | -1% | -14% | / | 12% | 7%
CCn1c(CSc2nnc(-c3ccncc3)n2C)nc2cc(C(=O)O)ccc21 | 0% | -1% | / | 1% | 3%
CCOc1ccccc1N(C)C(=O)Cn1ncc2c([nH]c3ccc(C)cc32)c1=O | -3% | -1% | / | -2% | -7%
COc1ccc(-c2nsc3c(N4CCCC4)ncnc23)cc1 | 4µM* | 0.13µM* | ? | 0.11µM* | /
Cc1ccc(C(=O)N(CCN2CCCCC2)CC2CCCN(C3CCCC3)C2)s1 (configuration not stated) | 22% | ? | / | ? | 16%
NC(=O)COC(=O)C12CC3CC(CC(O)(C3)C1)C2 | -8% | 0% | 7% | 4% | 1%
Cc1ccc(CCNC(=O)CCCn2c(=O)c3ccccc3n(Cc3ccccc3C)c2=O)cc1 | / | 2% | 6% | / | /
Cc1ccc(OCC(=O)Nc2cccc(-c3nc4ccccc4o3)c2C)cc1C | / | -1% | 0% | / | /
COc1ccc(C(=O)c2sc3nc4c(c(C(F)(F)F)c3c2N)CN(C(C)=O)CC4)cc1OC | / | -2% | -12% | / | /
O=C(c1ccc(Cl)cc1)N1CCn2c1nc1ccccc12 | 19% | ? | ? | ? | 9%
Cc1ccc(Nc2nc(N)nc(CC#N)n2)cc1 | ? | 11µM* | 18µM* | ? | 18µM*
Cc1oc(-c2ccccc2F)nc1CSc1nnc(C)n2c1cc1occc12 | / | -1% | / | / | /
Cc1cc(CN(C)C(=O)c2ccc3nc(Cc4ccccc4F)oc3c2)on1 | 2.8µM* | ? | / | 3.2µM* | -3%
CC(C)Nc1nc(Cl)nc(Nc2ccccc2)n1 | 28% | ? | / | 13% | ?
Cc1ccc(S(=O)(=O)NCC(=O)OCC(=O)Nc2ccc3c(c2)OCCO3)cc1 | 2% | / | / | 1% | 0%
O=C(Cc1cccs1)N/N=C/C(Br)=C/c1ccccc1 | 3.2µM* | ? | ? | 4µM* | ?
CCOc1cccc(C(=O)Nc2nnc(-c3ccco3)s2)c1 | ? | 4.8µM* | 2.8µM* | 4µM* | ?
Cc1cccc(OCc2ccc(C(=O)N3CCOCC3)o2)c1 | 3% | 0% | / | 3% | -1%
CC(=O)c1ccc(S(=O)(=O)Nc2cccc(-c3cn4c(n3)SCC4)c2)cc1 | 3% | -15% | -40% | 5% | -6%
O=C(c1cc(-c2cccs2)nc2ccccc12)N1CCN(S(=O)(=O)c2ccccc2)CC1 | -2% | ? | -9% | -5% | -3%
Cc1cccc(-c2onc3ccc(C(=O)/C=C/N(C)C)cc23)c1 | -1% | ? | / | 0% | -6%
Oc1csc(Cc2nc(-c3ccccc3F)cs2)n1 | ? | -18% | ? | 5µM* | -4%
O=C(N/N=C/c1cccnc1)C(O)(c1ccccc1)c1ccccc1 | -2% | 0% | -18% | -1% | 0%

Assay outcomes as filed in PubChem.
